Screening data as filed in PubChem BioAssay.
The list is not random: actives were taken first. Their share in the collection is about 4.8%.
hgDAF12 agonist: H. glycines DAF-12 receptor agonists, primary screen, cell-based, luminescence, HEK293, GAL4 fusion, UAS-luciferase. HEK293 GAL4-hgDAF12 UAS-luciferase reporter, agonist luminescence; normalized to butyrate control. Nuclear hormone receptor DAF-12 (Heterodera glycines), GAL4 fusion. activation, % at 6.8 µM. 370,000 tested, 1.8% active. AID 687014, 2013;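 active = activation above a cutoff set at the mean of all screened compounds plus 3 SD, cut at about 10% in these data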;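 note: 0% = DMSO wells and 100% = sodium butyrate wells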
DAX1 inh-1: DAX1 (NR0B1) inhibitors on StAR promoter, primary screen, cell-based, luminescence, SF-1 (NR5A1), full-length DAX-1. HEK293T StAR-luciferase reporter, SF-1/DAX-1 repression relief. 370,000 tested, 1.1% active. inhibition, % at 6.8 µM. AID 652010, 2013;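 active = inhibition above the mean over all tested compounds plus 3 SD, cut at about 3.6% in these data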;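 note: 0% = DAX-1 cells with DMSO and 100% = cells lacking DAX-1 with DMSO; higher inhibition means more luminescence from relief of DAX-1 repression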
ssDAF12 agonist: S. stercoralis DAF-12 nuclear receptor activators, primary screen, cell-based, luminescence, HEK293, GRIP1 co-expression, lit1-tk-luc. Nuclear hormone receptor DAF-12 (Strongyloides stercoralis). activation, % at 6.8 µM. HEK293 ssDAF-12/GRIP1 lit1-tk-luc reporter; % of 3 µM dafachronic acid response. AID 652126, 2013. 370,000 tested, 1% active;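 active = activation above the mean over all tested compounds plus 3 SD, cut at about 0.9% in these data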;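 note: 0% = DMSO-only wells and 100% = 3 µM delta7-dafachronic acid wells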
DAX1 inh-2: DAX1 (NR0B1) inhibitors, primary screen, cell-based, HEK293, Gal4-DAX1, luciferase luminescence. Nuclear receptor subfamily 0 group B member 1 (Homo sapiens), P51843. HEK293 Gal4-DAX1 luciferase reporter. inhibition, % at 6.75 µM. 340,000 tested, 0.99% active. AID 504766, 2011;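 active = inhibition above the mean over all tested compounds plus 3 SD, cut at about 4.2% in these data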;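 note: 0% = DAX1-transfected cells with DMSO and 100% = empty-vector control cells with DMSO; inhibition shows as a rise in luminescence from relieved DAX1 repression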
SMARCA2 act: SMARCA2 (BRM) function activators, primary screen, cell-based, luminescence, high throughput | 370,000 tested, 1% active | MG213 cells, MMTV-luciferase reporter, dexamethasone, overnight | AID 652017, 2013 | activation, % at 9.1 µM; in the data active = activation above about 7.8%;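 note: 0% = vehicle wells and 100% = reference activator wells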
hcDAF-12 act: H. contortus DAF-12 nuclear receptor activators, primary screen, cell-based, luminescence, HEK293, lit1-tk-luc reporter. HEK293 hcDAF-12 lit1-tk-luc reporter; 0% DMSO, 100% Δ7-dafachronic acid. activation, % at 6.8 µM. 370,000 tested, 1.4% active. AID 652067, 2013;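 active = activation above the mean of all tested compounds plus 3 SD, cut at about 5.5% in these data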;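 note: 100% = response to 3 µM Δ7-dafachronic acid high control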
DAX1 inh confirm: DAX1 (NR0B1) inhibitors relieving SF-1 repression, confirmation, cell-based, luminescence, HEK293T, full-length DAX-1, SF-1 activated StAR promoter. shares compounds with DAX1 inh-1. HEK293T StAR-promoter luciferase reporter, SF-1/DAX-1 repression. inhibition, % at 6.8 µM. 2,400 tested, 87% active. AID 652134, 2013;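 active = inhibition above the average of every tested compound plus 3 SD, cut at about 3.8% in these data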;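 note: 0% = DAX-1 cells with DMSO and 100% = no DAX-1 control cells with DMSO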
SF1 AF2mut Luc: StAR reporter signal changes without DAX1, counter-screen for DAX1 inhibitor project, cell-based, luminescence, AF-2 mutant SF-1, transactivation; shares compounds with DAX1 inh-1; HEK293 StAR-luciferase, SF-1 AF2 mutant; inhibition, % at 6.8 µM; 2,400 tested, 78% active;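 active = inhibition above the mean of all tested compounds plus 3 SD, cut at about 3% in these data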;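 note: 0% = DAX-1 transfected cells with DMSO and 100% = cells without DAX-1 with DMSO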
SMARCA2 act conf: SMARCA2 (BRM) function activators, confirmation, cell-based, luminescence, triplicate | MG213 cells, MMTV-luciferase with dexamethasone, overnight; MG213 cells expressing E1A, Rb sequestered; DMSO wells 0%, reference activator 100% | 3,500 tested, 30% active | activation, % at 9.1 µM | AID 652260, 2013 | shares compounds with SMARCA2 act;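 active = activation above its plate's cutoff, the mean activation of tested wells plus 3 SD, cut at about 7.9% in these data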
VP16 Luc act: GAL4-VP16 luciferase reporter activation, counter-screen for SMARCA2 (BRM) activator project, cell-based, pG5luc, luminescence, high throughput. shares compounds with SMARCA2 act. HEK293 GAL4-VP16 pG5luc reporter; scaled: DMSO wells 0%, SAHA wells 100%. activation, % at 9.1 µM. 3,500 tested, 41% active. AID 686939, 2013;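 active = activation above the solvent-only control well mean plus 3 SD, averaged across control plates, cut at about 5.2% in these data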
LXR ag: LXR agonists, Gal4 luciferase reporter, confirmation, counter-screen for hcDAF-12 agonist project, cell-based, luminescence, HEK293, H. contortus campaign; shares compounds with hcDAF-12 act; 3,400 tested, under 10 active; activation, % at 6.8 µM; HEK293 Gal4-LXR tk-luc reporter, 24 h; normalized: DMSO 0%, positive control 100%; AID 743027, 2013;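 active = mean percent activation of the reporter above a cutoff set as the average over tested compounds plus their standard deviation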
Target sequence (P55055 whole entry, looked up, the tested form may be a part): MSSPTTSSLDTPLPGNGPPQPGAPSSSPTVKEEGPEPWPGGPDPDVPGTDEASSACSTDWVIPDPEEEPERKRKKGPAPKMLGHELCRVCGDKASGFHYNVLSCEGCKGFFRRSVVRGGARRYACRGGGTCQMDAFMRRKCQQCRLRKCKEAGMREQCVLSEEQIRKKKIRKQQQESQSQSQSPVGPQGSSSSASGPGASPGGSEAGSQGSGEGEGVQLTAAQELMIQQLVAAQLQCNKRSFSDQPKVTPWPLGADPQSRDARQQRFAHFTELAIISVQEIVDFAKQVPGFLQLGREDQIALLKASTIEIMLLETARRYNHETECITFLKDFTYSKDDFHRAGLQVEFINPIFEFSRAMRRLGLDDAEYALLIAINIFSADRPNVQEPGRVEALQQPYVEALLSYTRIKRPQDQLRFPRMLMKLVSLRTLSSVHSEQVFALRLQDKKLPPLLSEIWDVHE
hcDAF12 conf: H. contortus DAF-12 receptor agonists, confirmation, cell-based, luminescence, HEK293, lit1-tk-luc, triplicate. activation, % at 6.8 µM. HEK293 hcDAF-12 lit1-tk-luc reporter; % of Δ7-dafachronic acid response. AID 743032, 2013. shares compounds with hcDAF-12 act. 3,400 tested, 61% active;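 active = mean activation across triplicate tests above the threshold derived from the earlier primary screen, cut at about 5.5% in these data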;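 note: 0% = DMSO only wells and 100% = 3 µM Δ7-dafachronic acid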
hgDAF12 ag: H. glycines DAF-12 receptor agonists, confirmation, cell-based, luminescence, HEK293, GAL4-LBD fusion | activation, % at 6.8 µM | 3,300 tested, 80% active | AID 743050, 2013 | shares compounds with hgDAF12 agonist | HEK293 GAL4-hgDAF12 luciferase reporter, agonist mode; percent of butyrate response;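 active = mean activation over triplicate wells above the hit cutoff derived from the earlier primary screen, cut at about 11% in these data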;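 note: 0% = DMSO low control and 100% = 2 mM sodium butyrate high control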
LXR ag 2: LXR agonists, Gal4 luciferase reporter, confirmation, counter-screen for hgDAF-12 agonist project, cell-based, luminescence, HEK293, H. glycines campaign. shares compounds with hgDAF12 agonist. 24 h. activation, % at 6.8 µM. 3,300 tested, under 10 active;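 active = mean activation of the triplicate above a set limit carried over from the primary screen, none filed active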
* = called active by the depositor; . = no result shown.

SMILES	hgDAF12 agonist	DAX1 inh-1	ssDAF12 agonist	DAX1 inh-2	SMARCA2 act	hcDAF-12 act	DAX1 inh confirm	SF1 AF2mut Luc	LXR ag	hcDAF12 conf	hgDAF12 ag	LXR ag 2	others
COc1ccc(C(=O)c2oc3ccc(OC)cc3c2N)cc1	21*	6.1*	-1	3	2	3	12*	5.8*	.	.	15*	1
O=C(CSc1cnc2ccccc2n1)c1ccc(F)cc1	19*	5.4*	1.1*	-2	4	9.2*	7.3*	4.4*	1	4	17*	1
CCOc1ccc2nc(NC(=O)Nc3cccs3)sc2c1	27*	9.2*	1	3	3	7.9*	19*	13*	2	5	27*	1
COc1ccc(Nc2ncnc3sc(-c4ccccc4)cc23)cc1OC	-2	-1	-2	-2	-3	-5	.	.	.	.	.	.
CN1C(=O)c2ccccc2C(C(=O)NCc2ccco2)C1c1c[nH]c2ccccc12 (stereo not given)	-1	0	-1	-1	-1	2	.	.	.	.	.	.
CC1Cc2ccccc2N1C(=O)CSc1nc2cc3c(cc2cc1C#N)OCO3 (stereo not given)	2	0	-1	-1	-1	-1	.	.	.	.	.	.
O=C(NN=Cc1ccc(Cl)cc1Cl)c1ccccc1	17*	5.5*	1	3	3	3	11*	5.8*	.	.	16*	1
